Assay results taken from PubChem BioAssay AID504834 (National Center for Advancing Translational Sciences (NCATS), 2011).
About 22,000 (6.9%) of roughly 320,000 compounds were called active. Where a call stands in place of a potency, no number is given. About 27% were inconclusive and are not listed. Calls follow the shape of the dose curve; as a rule, active = well fitted inhibition curve with a large enough effect; inconclusive = small, poorly fitted or top-dose-only effect, or another doubt; inactive = no such curve, though single readings can be large or run the other way. For the sample, actives were picked, then their nearest neighbours and some compounds at random.

assay: Primary qHTS for delayed death inhibitors of the malarial parasite plastid, 96 hour incubation; conditions: P. falciparum luciferase reporter growth; series mostly up to 28.7 µM
In short: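 Two parasite generations (96 h, 37 C, 5% CO2) of compound exposure in infected erythrocytes (0.05% parasitemia, 2% hematocrit). Luciferase-reporter P. falciparum; decreased luminescence indicates inhibited growth, aimed at apicoplast-acting delayed death.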
Potency is read from the fitted curve at half-maximal effect.

Row | Compound | Potency
1 | Cc1ccc(-c2cc(=O)c3ccc(F)cc3[nH]2)cc1 | 2.94 µM (active)
2 | O=C(NCc1cccs1)c1ccc(Br)o1 | inactive
3 | COc1ccc(NC(=O)C2=CC(c3ccc(OC)c(OC)c3)=NS(=O)(=O)N2C)cc1 | inactive
4 | O=C(Nc1cccc(Cl)c1)OCc1ccccn1 | inactive
5 | COc1ccc(OC)c(C(O)c2nc3ccccc3n2C)c1 (configuration not stated) | inactive
6 | CC(=O)Nc1ccc(S(=O)(=O)NC2Cc3ccccc3C2)cc1 | inactive
7 | CC1(c2ccc3ccccc3c2)NC(=O)N(CC(N)=O)C1=O (configuration not stated) | inactive
8 | Cc1cccc(OCC(=O)NC2CC(C)(C)NC(C)(C)C2)c1 | inactive
9 | NC(=O)Nc1cccc(C(F)(F)F)c1 | inactive
10 | Cc1ccc(C(=O)NCC(=O)NCc2cc(=O)n(C)c(=O)n2C)cc1 | inactive
11 | O=C(CCCCCNC(=O)c1ccccc1)N/N=C/c1ccccc1 | 1.47 µM (active)
12 | CC(=O)Nc1ccc(NC(=O)c2ccc3c(c2)C(=O)N(c2ccccc2C)C3=O)cc1 | inactive
13 | CC(C)C[C@H](NC(=O)[C@@H]1O[C@H]1C(=O)O)C(=O)NCCCCN=C(N)N | 3.29 µM (active)
14 | CCC(=O)c1cc(F)ccc1OCC(=O)Nc1ccc2c(c1)OCCO2 | inactive
15 | CC(C)S(=O)(=O)c1csc(NC(=O)Nc2ccc(Cl)cc2)c1Cl | 1.17 µM (active)
16 | CC(C)(C)n1ncc2c(=O)n(Cc3c(Cl)cccc3Br)cnc21 | inactive
17 | O=[N+]([O-])c1cccc(Nc2c3ccccc3nc3ccccc23)c1 | inactive
18 | Cc1ccc(N2CCN(c3ccc([N+](=O)[O-])cn3)CC2)c(C)c1 | inactive
19 | O=C(/C=C/c1ccc(OCc2c(F)cccc2Cl)cc1)N1CCOCC1 | 10.4 µM (active)
20 | COC(=O)c1sc(N2CCN(Cc3ccccc3)CC2)nc1N | inactive
21 | COc1cc(OC)c(C(=O)OCC(=O)N2CC(=O)Nc3ccccc32)cc1OC | inactive
22 | Cc1cc(Cl)ccc1OCCCC(=O)Nc1cccc(-n2cnnn2)c1 | inactive
23 | Cc1ccc(NC(=O)Nc2ccccc2)c(Br)c1 | 7.38 µM (active)
24 | Cc1ccc2c(c1)N(C(=O)CCC(=O)NCc1cccnc1)CCO2 | inactive
25 | COc1ccccc1Oc1ccc(N2CC(C(=O)OCC(=O)c3ccc(F)cc3)CC2=O)cc1 (configuration not stated) | inactive
26 | Oc1ccccc1C1=NN(c2ccccc2)C(c2ccccc2)C1 (configuration not stated) | 1.65 µM (active)

Row | Compound | Potency
27 | Cc1cc(C)cc(N(CC(=O)NC2CCCC2)C(=O)CCC(=O)Nc2nccs2)c1 | inactive
28 | O=[N+]([O-])c1ccc(O)c(/C=N/Nc2ccccc2[N+](=O)[O-])c1 | inactive
29 | COc1ccc(-c2nc(CS(=O)CC(=O)NCc3ccccc3)c(C)o2)cc1OC (configuration not stated) | 13.1 µM (active)
30 | CCOC(=O)c1nnn(-c2nonc2-n2cccc2)c1CN1CCC(C(=O)OCC)CC1 | 0.928 µM (active)
31 | Cc1ccc(OCCCC(=O)Nc2ccc3c(c2)OCCO3)cc1 | inactive
32 | O=C(c1ccc2nc(N3CCOCC3)sc2c1)N1CCN(c2ccc(Cl)cc2)CC1 | inactive
33 | COc1ccc(-c2cc(C(=O)NCCCN3CCOCC3)no2)cc1 | inactive
34 | COc1ccc(C(=O)C2CCCN(Cc3cccn3-c3ccccn3)C2)c(C)c1 (configuration not stated) | inactive
35 | C=CCn1c(SCC(=O)NC23CC4CC(CC(C4)C2)C3)nc(O)cc1=O | inactive
36 | NC(=O)c1ccsc1NC(=O)COC(=O)Cc1n[nH]c(=O)c2ccccc12 | inactive
37 | CCN(CC)CCCN=Cc1c(O)n(-c2ccc(C)cc2)c(=O)c2ccccc12 | inactive
38 | COc1ccc(Nc2nc(Cl)nc(NCc3ccco3)n2)cc1 | inactive
39 | CCn1c(SCC(=O)N/N=C/c2ccccc2OCC(=O)O)nnc1-c1ccc(C(C)(C)C)cc1 | inactive
40 | CCc1ccc(OCC(=O)N(Cc2ccccc2)C2CCS(=O)(=O)C2)cc1 (configuration not stated) | inactive
41 | CC1CC1C(=O)OCC(=O)Nc1cccc(F)c1 (configuration not stated) | inactive
42 | CCCCN1C(=O)C(=O)N(CC(=O)Nc2cccc(C(C)=O)c2)C1=O | inactive
43 | CC(CCc1ccc(O)cc1)NCc1ccc(Cl)cc1Cl (configuration not stated) | inactive
44 | COc1ccccc1CNC(=O)C1CCN(S(=O)(=O)c2ccc3c(c2)OCCO3)CC1 | inactive
45 | CC(=O)Nc1ccc(NC(=O)COC(=O)c2ccccc2C(=O)c2ccccc2)cc1 | inactive
46 | COC(=O)c1cccc(C(=O)N2CCCC(Nc3ccc4c(c3)OCCO4)C2)c1 (configuration not stated) | inactive
47 | O=C(NCc1ccc2c(c1)OCO2)c1ccc(Cl)s1 | inactive
48 | COc1cccc2cc(-c3cc(=O)oc4cc(C)c(O)cc34)oc12 | 13.1 µM (active)
49 | Cc1ccc2nc(-c3ccccc3)cc(C(=O)O)c2c1 | inactive
50 | CC(C)CN(CC(C)C)C(=O)CN1c2cccc3cccc(c23)S1(=O)=O | inactive
51 | c1ccc(-n2cccc2)c(N2CCCCC2)c1 | inactive
52 | Cc1ccc(S(=O)(=O)N2CCC(C(=O)OCC(=O)N(C)c3ccccc3)CC2)cc1C | inactive
